Assay results from the supplement of paper PMC6555819.

Assays:
Assay in all cases: PBM binding z-score (relative to random genomic background probes); higher = stronger binding; sequences stand for … in GC…GCGATTGACAGCGTAGAATGAAGG
[1] = system: FXR:RXRa (NR concentration 270 nM, RXRa partner concentration 90 nM)
Summary of the method: (§1)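 Each nuclear receptor dimer, without ligand, was incubated for 1 h on custom Agilent 4×180K protein-binding microarrays. Binding was detected with antibodies against each partner (one per run), and scanned fluorescence was regression-normalized. The binding z-scores are referenced to random human genomic background probes.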

[2] = system: LXRa:RXRa (NR concentration 270 nM, RXRa partner concentration 90 nM)
Summary of the method: as §1

[3] = system: LXRa homodimer (NR concentration 270 nM)
Summary of the method: as §1

[4] = system: LXRb:RXRa (NR concentration 270 nM, RXRa partner concentration 90 nM)
Summary of the method: as §1

[5] = system: LXRb homodimer (NR concentration 270 nM)
Summary of the method: as §1

[6] = system: PPARa:RXRa (NR concentration 270 nM, RXRa partner concentration 90 nM)
Summary of the method: as §1

[7] = system: PPARg:RXRa (NR concentration 180 nM, RXRa partner concentration 90 nM)
Summary of the method: as §1

[8] = system: PPARg:RXRa 270nM:90nM, anti-RXR (NR concentration 270 nM, RXRa partner concentration 90 nM)
Summary of the method: as §1

[9] = system: PPARg:RXRa 30nM:10nM, anti-RXR (NR concentration 30 nM, RXRa partner concentration 10 nM)
Summary of the method: as §1

[10] = system: PPARg:RXRa 90nM:30nM, anti-RXR (NR concentration 90 nM, RXRa partner concentration 30 nM)
Summary of the method: as §1

[11] = system: PPARg:RXRa DBDmut IVT, anti-RXR (DBD mutation: RXRa K156A/R161A, NR concentration 270 nM, RXRa partner concentration 90 nM)
Summary of the method: as §1

[12] = system: PPARg:RXRa IVT, anti-PPARg (NR concentration 270 nM, RXRa partner concentration 90 nM)
Summary of the method: as §1

[13] = system: PPARg DBDmut IVT, anti-PPARg (DBD mutation: PPARg1 K132A/R137A, NR concentration 270 nM)
Summary of the method: as §1

[14] = system: PPARg homodimer (NR concentration 180 nM)
Summary of the method: as §1

[15] = system: PXR:RXRa (NR concentration 270 nM, RXRa partner concentration 90 nM)
Summary of the method: as §1

[16] = system: PXR homodimer (NR concentration 270 nM)
Summary of the method: as §1

[17] = system: RARa:RXR (NR concentration 270 nM, RXRa partner concentration 90 nM)
Summary of the method: as §1

[18] = system: RARa homodimer (NR concentration 270 nM)
Summary of the method: as §1

[19] = system: RARb:RXRa (NR concentration 270 nM, RXRa partner concentration 90 nM)
Summary of the method: as §1

[20] = system: PPARg DBDmut:RXRa IVT, anti-PPARg (DBD mutation: PPARg1 K132A/R137A, NR concentration 270 nM, RXRa partner concentration 90 nM)
Summary of the method: as §1

Sequence	PBM binding z-score [1]	PBM binding z-score [2]	PBM binding z-score [3]	PBM binding z-score [4]	PBM binding z-score [5]	PBM binding z-score [6]	PBM binding z-score [7]	PBM binding z-score [8]	PBM binding z-score [9]	PBM binding z-score [10]	PBM binding z-score [11]	PBM binding z-score [12]	PBM binding z-score [13]	PBM binding z-score [14]	PBM binding z-score [15]	PBM binding z-score [16]	PBM binding z-score [17]	PBM binding z-score [18]	PBM binding z-score [19]	PBM binding z-score [20]
CGAACTAGGTCCCCAGGACAGTGAAGAGGTTGGA	-0.407	-0.759	-0.417	-0.926	-1.3	0.171	0.418	0.762	-0.453	0.0759	3.03	2.5	-1.06	-0.774	-0.741	-0.316	-0.649	-0.996	0.0236	–
ATATGTAGGTTAGGTTCATTCAGAAAGTAGGGAA	1.59	2.28	0.871	2.34	1.28	4.1	4.93	4.37	2.49	4.03	6.23	5.61	2.4	1.77	2.89	2.26	2.24	1.68	1.5	–
CGAACTAGGGCAAAGGACAGTGAAAGGCGACGTA	-0.161	-0.272	-0.336	-0.481	-1.45	3.45	9.04	7.51	8.13	8.74	7.08	6.68	0.104	0.584	-0.478	-0.625	-0.393	-0.727	2	–
CGAACTAGGTCAAAGGACCGTGAAAGGCGACGTA	3.56	2.39	0.0544	1.48	-0.478	4.99	8.12	6.9	5.98	7.29	7.75	8.21	0.0403	0.811	0.907	-0.51	1.44	-0.512	3.69	–
CGAACTAGGTGAAAGGACAGTGAAAGGCGACGTA	-0.276	-0.418	-0.4	-0.115	-0.863	4.46	8.84	7.7	6.77	8.31	7.36	7.28	1.83	1.93	-0.398	-0.114	-0.0573	-0.695	1.54	–
CGAACTAGGTCAAAGAACAGTGAAAGGCGACGTA	3.3	1.96	-0.252	1.43	-0.259	4.66	8.35	7.08	5.63	7.35	7.89	8.03	1.2	0.602	0.752	-0.206	1.51	-0.184	3.58	–
CGAACTGGGTCAAAGGACAGTGAAAGGCGACGTA	3.03	1.55	-0.452	1.37	-0.785	5.23	10.1	8.57	7.98	9.33	7.3	7.89	-0.0176	0.919	1.21	-0.282	2.12	-0.262	3.44	–
CGAACTAGGTCACCAGAACAGTGAAGAGGTTGGA	3.61	2.14	-0.204	1.65	-0.116	5.2	8.46	6.91	5.08	6.61	8.55	8.85	1.39	1.64	1.29	-0.143	2.45	0.0997	4.2	–
CGAACTAGATCACCAGGACAGTGAAGAGGTTGGA	-0.196	-0.468	-0.072	-0.702	-0.495	-0.082	0.66	-0.0755	-0.0214	-0.286	3.19	1.58	-0.163	0.192	-0.455	-0.0713	-0.108	-0.196	-0.0219	–
ATATGTAGGTTAGGATCATTCAGAAAGTAGGGAA	0.633	0.786	0.139	0.95	0.084	2.83	3.9	3.07	1.22	2.31	6.17	6.13	1.84	1.69	0.594	0.622	0.758	1.36	0.759	–
CGAACTAGGTCACCAGGACCGTGAAGAGGTTGGA	3.87	2.36	-0.1	1.5	-0.339	4.88	8.27	6.8	4.02	6.42	8.24	8.31	0.567	1.94	1.19	-0.498	2.08	-0.00105	4.08	–
ATATGTAGGTTAGGGTCATACAGAAAGTAGGGAA	4.95	4.24	0.95	4.42	1.32	5.66	8.3	6.82	4.46	6.69	6.63	6.88	2.42	2.62	4.21	1.46	5.03	1.3	3.53	–
CGAATTAGGTCACCAGGACAGTGAAGAGGTTGGA	4.43	2.73	0.379	2.04	-0.0787	5.25	8.25	6.75	4.82	6.53	8.17	8.71	2.04	2.36	1.78	0.578	2.92	0.711	4.52	–
CGAATTAGGTCAAAGGACAGTGAAAGGCGACGTA	4.51	3.08	0.314	2.23	0.106	6.11	9.47	8.69	8.66	9.34	8.15	7.88	2.44	2.21	1.46	0.358	2.87	0.296	4.18	–
ATATGTATGTTAGGGTCATTCAGAAAGTAGGGAA	4.58	3.8	1.34	4.19	1.46	4.84	4.3	3.99	1.85	3.4	2.61	3.27	2.23	2.64	4.24	1.37	4.82	1.45	3.15	–
ATGTGTAGGTTAGGGTCATTCAGAAAGTAGGGAA	5.11	4.15	1.8	4.76	2.68	5.13	4.57	4.47	2.37	3.65	2.92	3.98	1.73	3.73	4.68	3.2	5.25	2.44	3.87	–
ATATGTACGTTAGGGTCATTCAGAAAGTAGGGAA	4.38	3.61	0.485	3.96	1.15	4.77	2.68	2.97	1.27	2.07	0.518	2.04	1.66	2.39	4.47	1.32	4.93	1.08	3.1	–
ATATGTAGGTTAGGGTGATTCAGAAAGTAGGGAA	1.37	1.32	0.569	1.83	1.47	3.62	5.4	4.45	2.06	3.62	6.7	6.39	1.41	2.93	1.04	1.31	1.3	1.25	1.38	–
CGAAGTAGGTCAAAGGACAGTGAAAGGCGACGTA	4.62	3.33	0.269	2.23	-0.098	5.66	10.5	8.99	8.23	9.73	8.31	8.72	4.59	2.49	1.66	0.0557	2.53	0.312	3.93	–
ATATGTAGGTTAGGGTCATTCATAAAGTAGGGAA	5.45	4.03	1.6	4.64	1.55	5.93	8.24	6.58	4.58	6.47	6.2	7.14	4.07	4.85	4.73	2.83	4.99	2.19	3.63	–
CGAACTAGGTCATCAGGACAGTGAAGAGGTTGGA	4.1	2.56	0.124	1.44	-0.279	5	7.71	6.43	4.15	5.72	7.93	8.18	0.121	1.34	1.32	0.123	2.27	0.72	3.9	–
ATATGTAGGTTCGGGTCATTCAGAAAGTAGGGAA	3.32	2.84	1.01	3.38	1.52	4.37	4.22	4.12	1.6	3.34	3.06	4.01	1.7	2.61	3.53	1.57	3.97	1.72	2.5	–
CGAACTAGGTCACCAGGACAGTGCAGAGGTTGGA	4.04	2.7	0.199	1.76	-0.667	5.21	8.59	6.83	4.82	6.44	8.28	8.75	0.713	2.02	1.73	0.15	2.58	0.578	4.14	–
ATATGTAGGTTAGGGTCATTTAGAAAGTAGGGAA	4.85	3.93	1.62	4.59	1.67	5.67	7.69	6.54	4.42	6.23	6.56	6.66	2.64	3.47	4.23	1.89	4.82	1.85	3.33	–
CGAACTAGGTCACCAGGAAAGTGAAGAGGTTGGA	3.52	2.48	-0.13	1.69	-0.3	5.05	8.48	7.2	5.35	6.86	8.65	8.74	0.796	2.05	1.48	-0.0939	2.37	0.814	4.29	–
CGAACTAGGTCAAAGGACAATGAAAGGCGACGTA	3.98	2.65	0.155	1.92	-0.0883	5.61	10.3	8.49	8.29	9.41	7.79	8.35	0.575	1.69	1.5	0.00867	2.52	0.325	3.85	–
CGAACTAGGTCACCAGGACAGTGTAGAGGTTGGA	4.04	2.35	-0.0613	1.77	-0.589	5.08	8.54	6.85	4.68	6.46	8.42	8.73	1.75	2.71	1.58	-0.179	2.54	0.514	4.1	–
ATATGTAGGTTAGTGTCATTCAGAAAGTAGGGAA	1	1.03	0.483	1.41	0.974	3.21	4.15	3.57	1.5	2.8	6.62	6.21	2.47	1.86	1.09	0.763	1.32	2.19	1.4	–
CGAACTAGGTCACCAGGACGGTGAAGAGGTTGGA	3.75	2.3	-0.206	1.19	-0.86	5.23	8.37	6.93	4.31	6.43	7.98	8.73	2.21	2.07	1.18	-0.299	2.21	-0.518	4.26	–
ACTTACGGGTCAACGAAGTTATAGCACGCGTATA	6.23	4.01	0.164	3.62	0.73	5.47	–	4.81	1.85	3.63	2.94	3.94	3.18	2.32	3.73	0.0102	4.15	0.443	4.15	2.05
